PubChem BioAssay AID2284110 (EPA ToxCast)
Records with an inconclusive call do not appear. The source made the active and inactive calls. The calls were made as follows: active = hit-call score of the fitted dose curve at least 0.9, where 1 is the maximum; inconclusive = response in the unintended direction; inactive = score below 0.9.

target: human Adrenoceptor Receptor alpha1A Antagonism, conducted at France lab site, ADRA1A (gene 148) (UniProt P35348); experiment: ERF_FR_GPCR_hADRA1A: Eurofins (ERF) G Protein-Coupled Receptor (GPCR) Radioligand Binding LeadHunter Assay for human Adrenoceptor Receptor alpha1A Antagonism, conducted at France lab site
Sequence (P35348 whole entry, looked up): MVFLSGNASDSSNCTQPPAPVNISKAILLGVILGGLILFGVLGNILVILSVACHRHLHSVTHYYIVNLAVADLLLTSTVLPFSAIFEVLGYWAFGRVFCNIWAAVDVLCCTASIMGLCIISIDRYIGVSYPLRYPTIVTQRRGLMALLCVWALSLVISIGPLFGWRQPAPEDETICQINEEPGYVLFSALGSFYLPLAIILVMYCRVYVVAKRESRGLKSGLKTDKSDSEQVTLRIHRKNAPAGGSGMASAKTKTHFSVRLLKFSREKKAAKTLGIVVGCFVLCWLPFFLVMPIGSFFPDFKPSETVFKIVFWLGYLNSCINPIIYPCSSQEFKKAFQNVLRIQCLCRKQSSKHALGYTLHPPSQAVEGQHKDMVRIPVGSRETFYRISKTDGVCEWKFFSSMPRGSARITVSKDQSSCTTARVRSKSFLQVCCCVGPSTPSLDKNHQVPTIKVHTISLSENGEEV
Method: ERF_FR_GPCR_hADRA1A is a biochemical, single-readout assay that uses extracted gene-proteins in a cell-free assay. Measurements were taken 1 hour after chemical dosing in a 96-well plate. See alpha1A Human Adrenoceptor GPCR Binding (Antagonist Radioligand) Assay, Cerep.ERF_FR_GPCR_hADRA1A is an assay component calculated from the ERF_FR_GPCR_hADRA1A assay. It is designed to measure radioligand binding using a type of binding reporter as detected by scintillation counting with radiometry technology.Data from the assay component ERF_FR_GPCR_hADRA1A was analyzed at the assay endpoint, ERF_FR_GPCR_hADRA1A, in the positive analysis fitting direction relative to DMSO as the negative control and baseline of activity. Using a type of binding reporter, loss-of-signal activity can be used to understand changes in binding as they relate to gene ADRA1A. To generalize the intended target to other relatable targets, this assay endpoint is annotated to the gpcr intended target family, where the subfamily is adrenoceptor.
Human cells are incubated for 60 minutes in room temprature, using [3H]prazosin ligand at 0.1 Kd (nM) with WB-4101 control inhibitor.Test Sample Requirements: Minimum for 1) Screen: 60 ul of 10 mM stock -OR- 1 mg (pre-weighed) for […] uM final testing. 2) Dose Response: 90 ul of 10 mM stock -OR- 1 mg (pre-weighed) for a top concentration at 10 uM.

Structure (SMILES) | AC50
O=C(/C=C/c1ccc(O)cc1)CC(=O)/C=C/c1ccc(O)cc1 | 205 nM (active)
COc1cc(/C=C/C(=O)CC(=O)/C=C/c2ccc(O)c(OC)c2)ccc1O | 258 nM (active)
